In PubChem BioAssay (NCATS):
Results filed as inconclusive are left out. Calls of active or inactive are those of the source. Unless noted, calls come from the whole dose curve; as a rule, active = well fitted curve in either direction with a large enough effect (not every such curve was filed as active); inconclusive = small, poorly fitted or top-dose-only effect, or another doubt; inactive = flat fitted curve, though single readings scatter.

Tests used:
[1] = target: Lysosomal acid glucosylceramidase (Homo sapiens) (UniProt P04062); assay: Glucocerebrosidase-p2 (AID 348; in the data active = potency below about 10 µM; note: potency is the fitted concentration of half-maximal effect); details: purified GBA, blue fluorogenic substrate, 40 min
Procedure, shortened: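 Compounds titrated from 0.6 nM upwards against 0.2 nM enzyme in pH 5.9 citric acid/KH2PO4, taurocholate, tween-20; blue fluorogenic substrate 80 uM, 40 min room temperature, stopped and read Ex 365/Em 440 for AC50.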

[2] = AP1 Signaling Pathway (AID 357); details: ME-180 AP-1-bla reporter, EGF-induced, beta-lactamase ratio, 5 h; at 7.69 µM (top of the series) unless noted;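 note: ME-180 reporter cells stimulated with EGF at its EC50 level; % is set by controls: 0 for no effect and ±100 for the full control effect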
Procedure, shortened: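 First, ME-180 AP-1-bla cells were cultured overnight at 37 °C in low-serum Opti-MEM. Next, titrated compounds with EC50 EGF were incubated 5 hours. Finally, CCF4 was added for 2.5 hours and the 460/530 nm ratio recorded.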

[3] = target: Cytochrome P450 1A2 (Homo sapiens) (UniProt P05177); assay: p450-cyp1a2 (AID 410; calls by dose curve; note: potency is the fitted concentration of half-maximal effect); details: recombinant CYP1A2, luciferin-ME demethylation, luminescence; series mostly up to 57 µM
Procedure, shortened: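 Luminescent readout of luciferin formed from Luciferin-ME by human CYP1A2; data normalized against complete inhibition by 57 uM furafylline. Enzyme 20nM, substrate 100uM at Km, 100mM KPO4 buffer, 60 min reaction at room temperature.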

[4] = NFAT Signaling Pathway (AID 444); details: Jurkat NFAT-bla M1, carbachol, beta-lactamase ratio, 5 h; at 7.69 µM (top of the series) unless noted;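 note: carbachol stimulus at about its EC50 of 1 µM final; % is set by controls: 0 for no effect and ±100 for the full control effect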
Procedure, shortened: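 Jurkat cells with NFAT-driven β-lactamase reporter and co-expressed M1 receptor, stimulated with carbachol (final 1 uM, ~EC50), compound titration, 5 h at 37 °C. CCF4 loaded 1 h at RT; 460/530 nm ratio gave %activity and AC50.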

[5] = Stat Signaling Pathway (AID 446); details: ME-180 SIE beta-lactamase reporter, IL-6 stimulated, 5 h; at 7.69 µM (top of the series) unless noted;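 note: ME-180 cervical cancer cells given 40 pM IL-6 alongside compound; SIE-controlled beta-lactamase reporter measured as 460/530 nm FRET emission ratio; % is set by controls: 0 for no effect and ±100 for the full control effect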
Procedure, shortened: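 Screening format detects activators and inhibitors alike: ME-180 SIE-bla cells stimulated at 40 pM IL-6 for 5 hrs with compound, then dual-emission beta-lactamase read at 405 nm excitation.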

[6] = target: Glucocorticoid receptor (Homo sapiens) (UniProt P04150); assay: GR-GFP Redistribution (AID 450;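 active = compounds whose dose series gives a full or clear partial fitted curve of increased nuclear translocation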; note: potency is the fitted concentration of half-maximal effect); details: U2OS GR-GFP nuclear translocation, laser cytometry, 2 h
[7] = target: Glucocorticoid receptor (Homo sapiens) (UniProt P04150); assay: GR-EFC Redistribution (AID 451; calls by dose curve; note: potency is the fitted concentration of half-maximal effect); details: CHO-K1 GR-EFC translocation, beta-gal luminescence, 2 h
Procedure, shortened: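 CHO-K1 cells expressing nuclear EA and GR-ED fragments of b-gal; compounds titrated up to 46 uM final, 2 h at 37 C. GR nuclear translocation read as complemented b-gal luminescence after 1 h RT detection.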

[8] = target: Mitogen-activated protein kinase 10 (Mus musculus) (UniProt Q61831); assay: JNK3 AlphaScreen Assay (AID 530); details: JNK3 lysate, c-Jun phosphorylation; series mostly up to 57.1 µM;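 note: kinase came from lysate of stimulated human HepG2 cells; signal reports phosphorylation of biotinylated GST-cJun 1-79 at Ser73 with 10 µM ATP; % is set by controls: 0 for no effect and ±100 for the full control effect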
Procedure, shortened: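 Pre-activated (IL-1β/TNFα) JNK3 in HepG2 lysates phosphorylates biotin-GST-cJun(1-79), 10 uM ATP; anti-phospho-cJun(Ser73) AlphaScreen read at room temperature, pH 7.6 Tris buffer. Compounds pre-incubated 15 min as titrations.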

[9] = target: 3',5'-cyclic-AMP phosphodiesterase 4B (Homo sapiens) (UniProt Q07343); assay: qHTS Assay for Inhibitors of PDE-IV (AID 607; active = well fitted activation curve with a large enough effect in the main read-out, with a control signal flat, not every such curve was filed as active; note: % of control where 0% means no effect); details: HEK293 ACTOne CNG channel cells, membrane potential fluorescence; series mostly up to 22.9 µM
Procedure, shortened: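 The readout is membrane depolarisation from a cAMP-sensing CNG channel, detected with a potential dye at ex 535/em 590. Cells were HEK293-derived (endogenous PDE-IV) at 1000 cells/well, titrated up to 22.9 uM final.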

[10] = Primary qHTS for small molecule stabilizers of the endoplasmic reticulum resident proteome: Secreted ER Calcium Modulated Protein (SERCaMP) assay (AID 1508630; active = well fitted curve in the direction sought with a large enough effect; an effect the other way counts as inactive or inconclusive; note: % is set by controls: 0 for no effect and ±100 for the full control effect); details: SH-SY5Y GLuc-SERCaMP (Gaussia luciferase released on ER calcium loss) secretion, thapsigargin, luminescence; series mostly up to 38.4 µM
Procedure, shortened: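 GLuc-SERCaMP-expressing SH-SY5Y cells, pretreated 16 h with compound, are challenged with thapsigargin to empty ER calcium stores; after 4 h, coelenterazine is added directly to the medium and luminescence is imaged.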

[11] = target: Cytochrome P450 3A4 (Homo sapiens) (UniProt P08684); assay: qHTS Assay for Activators of Cytochrome P450 3A4 (AID 885; active = well fitted curve in the direction sought with a large enough effect; an effect the other way counts as inactive or inconclusive; note: nearly all actives have a fitted effect of over 65% in size); details: recombinant CYP3A4, Luciferin-PPXE luminescence, 60 min; series mostly up to 57.1 µM
Procedure, shortened: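 Steps: enzyme/substrate mix dispensed; compound added, 10 min RT; NADPH regeneration solution added, 60 min RT; luciferin detection buffer stops reaction; 20 min later luminescence measured.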

[12] = target: Cytochrome P450 3A4 (Homo sapiens) (UniProt P08684); assay: qHTS Assay for Inhibitors and Substrates of Cytochrome P450 3A4 (AID 884; active = well fitted curve in the direction sought with a large enough effect; an effect the other way counts as inactive or inconclusive; note: nearly all actives have a fitted effect of over 50% in size; note: potency is the fitted concentration of half-maximal effect); details: recombinant CYP3A4, Luciferin-PPXE luminescence; series mostly up to 57.1 µM
Procedure, shortened: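 20 nM human CYP3A4 with 25 uM Luciferin-PPXE (at KM) in 200 mM KPO4, preincubated 10 min with compound; NADPH regeneration started a 60 min RT reaction. Luciferin detected by luminescence, normalized to 57 uM ketoconazole as full inhibition.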

[13] = qHTS Assay for Identification of Small Molecule Agonists for Hypoxia Response Element Signaling Pathway (AID 914; active = well fitted activation curve with a large enough effect in the signal ratio, with a control signal flat, not every such curve was filed as active; the % refers to the signal ratio; note: % of control where 0% means no effect); details: ME-180 (cervical carcinoma) HRE-bla reporter, beta-lactamase ratio, CoCl2, 17 h; activation: active compounds read high
Procedure, shortened: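 A beta-lactamase reporter under hypoxia response element control in ME-180 cells served as the system. Compound titrations plus EC50 CoCl2 ran 17 h at 37 degrees Celsius; AC50 values were fitted from %Activity.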

[14] = target: Cytochrome P450 2C9 (Homo sapiens) (UniProt P11712); assay: qHTS Assay for Inhibitors and Substrates of Cytochrome P450 2C9 (AID 883; active = well fitted curve in the direction sought with a large enough effect; an effect the other way counts as inactive or inconclusive; note: nearly all actives have a fitted effect of over 60% in size; note: potency is the fitted concentration of half-maximal effect); details: recombinant CYP2C9, luciferin-H luminescence, 60 min; series mostly up to 57.1 µM
Procedure, shortened: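 Human CYP2C9 (10nM) with Luciferin-H at 100uM (its KM) in 25mM KPO4; compound preincubated 10 min at 37C, then NADPH regeneration for 60 min at 37C. Luciferin read by luminescence after detection reagent; normalized to 57uM sulphaphenazole as full inhibition.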

[15] = target: Cytochrome P450 2C19 (Homo sapiens) (UniProt P33261); assay: qHTS Assay for Inhibitors and Substrates of Cytochrome P450 2C19 (AID 899; active = well fitted curve in the direction sought with a large enough effect; an effect the other way counts as inactive or inconclusive; note: potency is the fitted concentration of half-maximal effect; nearly all actives have a fitted effect of over 60% in size); details: recombinant CYP2C19, luciferin-H EGE luminescence; series mostly up to 57.1 µM
Procedure, shortened: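 5 nM human CYP2C19 with 10uM Luciferin-H EGE (at KM) in 50mM KPO4, compound preincubated 10 min at 37C, then NADPH regeneration for 60 min at 37C. Luciferin read by luminescence after detection reagent; normalized to 57uM ketoconazole as full inhibition.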

[16] = Confirmation and Secondary Assay for Modulators of Hemoglobin Beta Chain Splicing at IVS2 654 locus (AID 910; active = well fitted curve in the direction sought with a large enough effect; an effect the other way counts as inactive or inconclusive;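 note: HeLa cells stably carrying EGFP split by mutant beta-globin IVS2-654 intron; % of control where 0% means no effect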); details: HeLa EGFP-654 splicing reporter, GFP fluorescence, 48 h; series mostly up to 38.3 µM
Procedure, shortened: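 HeLa cells stably expressing EGFP interrupted by β-globin IVS2-654 intron, seeded overnight in Opti-MEM/2% FCS, then treated 2 days at 37 °C. Restored splicing read as total peak GFP intensity per well by laser scanning cytometry (488 nm excitation, 500–520 nm emission); 500 nM antisense PNA as control.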

[17] = Confirmation and Secondary Assay for Modulators of Hemoglobin Beta Chain Splicing at IVS2 705 locus (AID 930; active = well fitted curve in the direction sought with a large enough effect; an effect the other way counts as inactive or inconclusive;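 note: HeLa cells stably expressing the EGFP-705 splicing reporter; GFP fluorescence per well restored by corrected splicing of the IVS2-705 intron in EGFP; % of control where 0% means no effect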); details: HeLa EGFP-705 splicing reporter, GFP fluorescence, 48 h; series mostly up to 38.3 µM
Procedure, shortened: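 Fluorescence gain (488 nm laser, 500-520 nm PMT) reflects restored correct splicing of a mutant IVS2-705 intron inside EGFP in stably transfected HeLa cells after 2-day compound treatment.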

[18] = target: Ubiquitin carboxyl-terminal hydrolase 1 (Homo sapiens) (UniProt O94782); assay: Inhibitors of USP1/UAF1: Pilot qHTS (AID 504865; active = well fitted curve in the direction sought with a large enough effect; an effect the other way counts as inactive or inconclusive; note: nearly all actives have a fitted effect of over 35% in size; note: potency is the fitted concentration of half-maximal effect); details: purified USP1/UAF1, Ub-rhodamine cleavage fluorescence; series mostly up to 54.9 µM
Procedure, shortened: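 USP1/UAF1 complex at 1 nM preincubated 15 min at room temperature with compound, then Ub-Rho substrate added at 150 nM final. Fluorescence (480/540 nm) read kinetically in 50 mM HEPES pH 7.8, 0.5 mM EDTA, 1 mM TCEP, 0.1 mg/ml BSA, 0.01% Tween-20.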

Cytochrome P450 1A2 (Homo sapiens), sequence (P05177 whole entry, looked up): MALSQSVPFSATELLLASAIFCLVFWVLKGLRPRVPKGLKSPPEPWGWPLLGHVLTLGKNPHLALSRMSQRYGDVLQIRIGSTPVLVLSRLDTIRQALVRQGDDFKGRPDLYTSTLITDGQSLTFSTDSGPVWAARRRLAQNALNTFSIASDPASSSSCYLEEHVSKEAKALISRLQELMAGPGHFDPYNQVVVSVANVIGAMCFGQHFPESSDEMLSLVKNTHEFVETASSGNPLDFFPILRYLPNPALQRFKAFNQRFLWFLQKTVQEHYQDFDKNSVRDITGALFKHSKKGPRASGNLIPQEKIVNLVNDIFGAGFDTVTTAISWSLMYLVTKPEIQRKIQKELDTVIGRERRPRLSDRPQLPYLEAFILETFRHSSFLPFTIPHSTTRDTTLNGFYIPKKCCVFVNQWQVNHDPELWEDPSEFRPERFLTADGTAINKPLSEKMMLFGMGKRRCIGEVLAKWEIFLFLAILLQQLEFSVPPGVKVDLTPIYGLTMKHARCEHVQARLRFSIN
3',5'-cyclic-AMP phosphodiesterase 4B (Homo sapiens), sequence (Q07343 whole entry, looked up): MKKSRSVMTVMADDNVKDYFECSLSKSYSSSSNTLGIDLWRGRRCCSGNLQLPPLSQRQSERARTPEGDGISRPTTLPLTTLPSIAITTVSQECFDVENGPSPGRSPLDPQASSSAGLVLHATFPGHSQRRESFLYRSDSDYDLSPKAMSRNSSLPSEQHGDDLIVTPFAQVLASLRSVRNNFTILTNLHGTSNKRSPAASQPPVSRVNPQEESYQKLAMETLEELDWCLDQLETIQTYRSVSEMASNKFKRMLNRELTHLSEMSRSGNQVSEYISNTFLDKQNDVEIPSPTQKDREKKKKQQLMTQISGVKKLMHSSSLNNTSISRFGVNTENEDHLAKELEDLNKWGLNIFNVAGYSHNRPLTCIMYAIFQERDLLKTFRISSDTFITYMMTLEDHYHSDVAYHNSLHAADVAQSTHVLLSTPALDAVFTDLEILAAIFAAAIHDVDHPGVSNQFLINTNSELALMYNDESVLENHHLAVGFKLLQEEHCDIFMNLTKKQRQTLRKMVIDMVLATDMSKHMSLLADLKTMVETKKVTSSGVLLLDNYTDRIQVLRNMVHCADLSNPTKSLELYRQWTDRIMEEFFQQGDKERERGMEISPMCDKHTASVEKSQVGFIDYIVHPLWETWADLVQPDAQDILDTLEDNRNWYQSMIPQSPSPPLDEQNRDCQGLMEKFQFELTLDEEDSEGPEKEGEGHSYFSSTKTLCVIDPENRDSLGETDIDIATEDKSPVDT
Glucocorticoid receptor (Homo sapiens), sequence (P04150 whole entry, looked up, the tested form may be a part): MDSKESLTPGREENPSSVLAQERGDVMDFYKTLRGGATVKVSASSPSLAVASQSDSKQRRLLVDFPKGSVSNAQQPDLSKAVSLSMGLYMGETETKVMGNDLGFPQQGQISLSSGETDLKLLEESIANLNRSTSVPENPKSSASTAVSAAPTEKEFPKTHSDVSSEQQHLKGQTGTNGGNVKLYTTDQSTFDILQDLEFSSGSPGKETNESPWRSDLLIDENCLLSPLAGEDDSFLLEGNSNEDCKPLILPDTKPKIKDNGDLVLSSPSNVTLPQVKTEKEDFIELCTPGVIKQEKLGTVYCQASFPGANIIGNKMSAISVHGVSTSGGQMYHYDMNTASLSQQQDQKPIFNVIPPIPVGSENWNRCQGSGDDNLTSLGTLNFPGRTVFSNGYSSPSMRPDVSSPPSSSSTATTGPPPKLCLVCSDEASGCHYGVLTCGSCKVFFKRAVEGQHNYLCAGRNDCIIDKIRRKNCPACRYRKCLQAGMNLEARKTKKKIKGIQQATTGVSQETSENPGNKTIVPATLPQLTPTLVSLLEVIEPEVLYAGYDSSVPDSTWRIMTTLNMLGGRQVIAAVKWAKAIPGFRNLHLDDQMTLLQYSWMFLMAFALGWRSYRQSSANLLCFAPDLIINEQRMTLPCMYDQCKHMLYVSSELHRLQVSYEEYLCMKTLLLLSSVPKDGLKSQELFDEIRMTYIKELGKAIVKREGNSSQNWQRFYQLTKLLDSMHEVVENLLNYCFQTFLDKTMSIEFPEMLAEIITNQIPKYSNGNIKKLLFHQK
Lysosomal acid glucosylceramidase (Homo sapiens), sequence (P04062 whole entry, looked up): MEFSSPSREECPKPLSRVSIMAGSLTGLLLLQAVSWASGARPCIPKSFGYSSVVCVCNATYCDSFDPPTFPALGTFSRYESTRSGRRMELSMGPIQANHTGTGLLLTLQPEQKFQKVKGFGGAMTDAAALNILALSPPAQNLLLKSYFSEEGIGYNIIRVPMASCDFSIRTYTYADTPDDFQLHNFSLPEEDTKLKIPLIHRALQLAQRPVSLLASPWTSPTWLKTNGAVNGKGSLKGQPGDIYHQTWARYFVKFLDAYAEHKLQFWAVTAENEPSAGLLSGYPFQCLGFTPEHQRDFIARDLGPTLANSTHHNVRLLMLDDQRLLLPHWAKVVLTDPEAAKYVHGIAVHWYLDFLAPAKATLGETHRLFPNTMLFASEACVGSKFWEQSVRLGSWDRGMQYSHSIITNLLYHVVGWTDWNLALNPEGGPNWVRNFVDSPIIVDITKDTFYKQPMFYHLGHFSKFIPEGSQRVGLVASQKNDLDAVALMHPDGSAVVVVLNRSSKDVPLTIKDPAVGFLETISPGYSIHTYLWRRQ
Cytochrome P450 2C19 (Homo sapiens), sequence (P33261 whole entry, looked up): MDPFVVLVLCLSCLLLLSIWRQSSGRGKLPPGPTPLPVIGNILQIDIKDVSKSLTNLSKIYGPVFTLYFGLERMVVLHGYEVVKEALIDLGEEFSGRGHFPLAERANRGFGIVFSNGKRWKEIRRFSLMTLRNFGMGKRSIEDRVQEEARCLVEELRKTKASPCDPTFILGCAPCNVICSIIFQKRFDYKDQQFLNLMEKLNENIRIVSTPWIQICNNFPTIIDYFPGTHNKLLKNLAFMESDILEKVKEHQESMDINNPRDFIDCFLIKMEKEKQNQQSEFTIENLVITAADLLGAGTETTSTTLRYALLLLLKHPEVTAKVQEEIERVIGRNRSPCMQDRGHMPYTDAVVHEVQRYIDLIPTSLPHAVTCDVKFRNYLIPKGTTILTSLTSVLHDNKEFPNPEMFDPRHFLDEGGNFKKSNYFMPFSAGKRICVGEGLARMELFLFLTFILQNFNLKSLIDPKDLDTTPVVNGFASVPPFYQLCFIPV
Cytochrome P450 3A4 (Homo sapiens), sequence (P08684 whole entry, looked up): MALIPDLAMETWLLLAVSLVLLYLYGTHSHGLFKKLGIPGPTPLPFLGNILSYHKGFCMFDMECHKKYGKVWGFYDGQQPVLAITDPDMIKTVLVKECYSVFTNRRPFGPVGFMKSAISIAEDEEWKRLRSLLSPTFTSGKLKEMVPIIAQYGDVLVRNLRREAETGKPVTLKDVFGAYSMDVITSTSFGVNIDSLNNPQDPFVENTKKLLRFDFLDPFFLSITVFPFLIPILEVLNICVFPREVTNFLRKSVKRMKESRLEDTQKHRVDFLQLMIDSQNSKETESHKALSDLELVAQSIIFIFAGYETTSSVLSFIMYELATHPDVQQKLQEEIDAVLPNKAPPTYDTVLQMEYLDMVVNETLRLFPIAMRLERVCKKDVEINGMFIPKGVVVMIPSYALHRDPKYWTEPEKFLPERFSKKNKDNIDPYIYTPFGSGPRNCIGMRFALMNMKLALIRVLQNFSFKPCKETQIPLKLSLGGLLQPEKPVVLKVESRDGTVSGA
Cytochrome P450 2C9 (Homo sapiens), sequence (P11712 whole entry, looked up): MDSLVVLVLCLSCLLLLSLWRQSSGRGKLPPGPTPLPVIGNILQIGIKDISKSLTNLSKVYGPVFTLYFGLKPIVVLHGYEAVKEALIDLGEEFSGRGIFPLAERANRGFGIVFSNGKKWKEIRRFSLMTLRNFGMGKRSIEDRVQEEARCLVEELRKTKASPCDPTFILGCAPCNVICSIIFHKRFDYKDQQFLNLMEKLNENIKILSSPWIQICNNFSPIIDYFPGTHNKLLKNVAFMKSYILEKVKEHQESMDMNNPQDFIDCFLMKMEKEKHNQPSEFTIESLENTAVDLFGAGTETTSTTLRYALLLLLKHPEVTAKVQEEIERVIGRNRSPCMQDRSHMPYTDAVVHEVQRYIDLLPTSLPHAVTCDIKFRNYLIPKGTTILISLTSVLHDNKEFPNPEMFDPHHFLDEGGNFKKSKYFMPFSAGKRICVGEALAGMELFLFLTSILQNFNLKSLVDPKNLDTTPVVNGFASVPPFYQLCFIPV
Ubiquitin carboxyl-terminal hydrolase 1 (Homo sapiens), sequence (O94782 whole entry, looked up): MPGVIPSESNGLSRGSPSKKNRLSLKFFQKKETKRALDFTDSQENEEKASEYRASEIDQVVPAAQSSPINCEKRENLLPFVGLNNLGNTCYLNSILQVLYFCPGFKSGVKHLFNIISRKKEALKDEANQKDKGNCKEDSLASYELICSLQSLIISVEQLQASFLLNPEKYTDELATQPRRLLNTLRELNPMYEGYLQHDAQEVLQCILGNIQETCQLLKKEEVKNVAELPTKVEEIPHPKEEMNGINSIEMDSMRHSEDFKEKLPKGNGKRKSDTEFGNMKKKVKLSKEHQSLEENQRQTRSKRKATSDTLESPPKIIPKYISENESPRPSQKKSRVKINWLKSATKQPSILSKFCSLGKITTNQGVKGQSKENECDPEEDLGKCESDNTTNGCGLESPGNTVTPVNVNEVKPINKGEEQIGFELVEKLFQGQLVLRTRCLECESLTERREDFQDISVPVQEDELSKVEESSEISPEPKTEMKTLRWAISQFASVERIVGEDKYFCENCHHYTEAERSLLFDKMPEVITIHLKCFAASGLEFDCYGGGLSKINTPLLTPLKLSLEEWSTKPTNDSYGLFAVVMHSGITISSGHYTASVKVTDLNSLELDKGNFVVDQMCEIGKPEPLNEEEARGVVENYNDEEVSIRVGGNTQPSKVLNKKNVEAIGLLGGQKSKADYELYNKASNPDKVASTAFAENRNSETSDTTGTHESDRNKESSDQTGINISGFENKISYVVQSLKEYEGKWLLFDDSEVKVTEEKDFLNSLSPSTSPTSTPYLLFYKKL

CN(C)c1ncc2ncc(=O)n(C)c2n1
active: Potency [3] 6.31 µM
inactive: Potency [1] > 11.4 µM | activity change, negative = inhibition [2] -20.1% | activity change, negative = inhibition [4] 0.153% | activity, negative = inhibition [5] -5.5% | Potency [6] > 9.22 µM | Potency [7] > 46 µM | Potency [8] | Potency [9] | outcome [10]

COc1ccc(-n2c(=O)cnc3cnc(Oc4cccc(Cl)c4)nc32)cc1
inactive: Potency [1] > 11.4 µM | activity change, negative = inhibition [2] -9.58% | activity change, negative = inhibition [4] 4.93% | activity, negative = inhibition [5] -9.34% | Potency [6] > 9.22 µM | Potency [7] > 46 µM | Potency [8] | Potency [9] | Potency [11] | outcome [10]
active: Potency [3] 7.94 µM

Cn1c(=O)c(-c2ccc(F)cc2)nc2cnc(Oc3ccccc3)nc21
active: Potency [3] 0.316 µM
inactive: Potency [1] > 11.4 µM | activity change, negative = inhibition [2] 14.3% | activity change, negative = inhibition [4] 5.5% | activity, negative = inhibition [5] -0.989% | Potency [6] > 9.22 µM | Potency [7] > 46 µM | Potency [8] | Potency [9] | Potency [12] | outcome [10]

COCCn1c(=O)c(-c2ccc(F)cc2)nc2cncnc21
inactive: Potency [1] > 11.4 µM | activity change, negative = inhibition [2] -7.99% | activity change, negative = inhibition [4] 1.81% | activity, negative = inhibition [5] 2.35% | Potency [6] > 9.22 µM | Potency [7] > 46 µM | Potency [8] | Potency [9] | Potency [11] | activation [13] 3.14% | outcome [10]
active: Potency [3] 0.501 µM

O=c1c(CCc2ccccc2)nc2cnc(N3CCOCC3)nc2n1Cc1ccc(F)cc1
active: Potency [3] 10 µM
inactive: Potency [1] > 11.4 µM | activity change, negative = inhibition [2] -10.7% | activity change, negative = inhibition [4] -2.42% | activity, negative = inhibition [5] 17.6% | Potency [6] > 9.22 µM | Potency [7] > 46 µM | Potency [8] | outcome [10]

COc1ccc(-n2c(=O)c(-c3cn(C)c4ccccc34)nc3cncnc32)cc1
active: Potency [3] 0.316 µM
inactive: Potency [1] > 11.4 µM | activity change, negative = inhibition [2] -24.9% | activity change, negative = inhibition [4] 6.02% | activity, negative = inhibition [5] -19.8% | Potency [6] > 9.22 µM | Potency [7] > 46 µM | Potency [8] | Potency [9] | Potency [14] | Potency [11] | outcome [10]

Cc1cccc(CNc2cc(-c3cccc(C#N)c3)ncn2)c1
inactive: Potency [1] > 11.4 µM | activity change, negative = inhibition [2] -11.1% | activity change, negative = inhibition [4] 7.94% | activity, negative = inhibition [5] -3.7% | Potency [6] > 46 µM | Potency [7] > 46 µM | Potency [8] | Potency [9] | Potency [11] | Potency [16] | outcome [17] | outcome [10]
active: Potency [3] 0.158 µM | Potency [12] 7.94 µM | Potency [15] 6.31 µM

O=c1cnc2cnc(Oc3cccc(Cl)c3)nc2n1C1CC1
inactive: Potency [1] > 11.4 µM | activity change, negative = inhibition [2] -27.3% | activity change, negative = inhibition [4] 0.268% | activity, negative = inhibition [5] -9.7% | Potency [6] > 9.22 µM | Potency [7] > 46 µM | Potency [8] | Potency [9] | outcome [10]
active: Potency [3] 2.51 µM | Potency [14] 6.31 µM

COc1ccc(-c2nc3cnc(N4CCOCC4)nc3n(CCC#N)c2=O)cc1
active: Potency [3] 3.16 µM
inactive: Potency [1] > 11.4 µM | activity change, negative = inhibition [2] 3.37% | activity change, negative = inhibition [4] 2.6% | activity, negative = inhibition [5] 16.9% | Potency [6] > 9.22 µM | Potency [7] > 46 µM | Potency [8] | Potency [9] | outcome [10]

N#Cc1cccc(-c2nc(NCc3ccccc3)c3ccccc3n2)c1
active: Potency [3] 0.398 µM | Potency [15] 6.31 µM | Potency [18] 15.8 µM
inactive: Potency [1] > 11.4 µM | activity change, negative = inhibition [2] -14.6% | activity change, negative = inhibition [4] -13.5% | activity, negative = inhibition [5] -8.06% | Potency [6] > 46 µM | Potency [7] > 46 µM | Potency [8] | Potency [11] | outcome [10]

c1ccc(Nc2ncncc2-c2ccc3c(c2)OCO3)cc1
inactive: Potency [1] > 11.4 µM | activity change, negative = inhibition [2] -19.3% | activity change, negative = inhibition [4] 9.45% | activity, negative = inhibition [5] -14.2% | Potency [6] > 46 µM | Potency [7] > 46 µM | Potency [8] | Potency [11] | Potency [18] | outcome [10]
active: Potency [3] 0.316 µM | Potency [12] 0.794 µM | Potency [15] 0.251 µM

CN(C)C(=O)c1ccc(-c2cncnc2-n2ccnc2)cc1
active: Potency [3] 20 µM
inactive: Potency [1] > 11.4 µM | activity change, negative = inhibition [2] -3.64% | activity change, negative = inhibition [4] 13% | activity, negative = inhibition [5] 3.39% | Potency [6] > 46 µM | Potency [7] > 46 µM | Potency [8] | Potency [9] | Potency [11] | outcome [10]
